This passage reports growth results from PubChem BioAssay (NCI).

Where “and” joins values, the source holds several entries; their conditions need not be identical. Equal entries are not always repeated. The panel holds about 83,000 compounds, 20% with a hit somewhere; the sample as a whole holds those more often.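 Results are percent growth after 48 hours of single-concentration exposure. 100 means growth as in untreated cells, lower positive values show inhibition; negative values down to -100 show cell death.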 Calls of active or inactive are those of the source. The calls were made as follows: active = growth percent below 10; inactive = the rest.

Some test systems named below: NCI-H23 lung; NCI-H226 lung; NCI-H322M lung; HOP-62 NSCLC; NCI-H460 lung; HOP-92 NSCLC; NCI-H522 lung; A549/ATCC NSCLC; 786-0 renal; COLO 205 colon; DU-145 prostate; K-562 leukemia; MALME-3M melanoma; MDA-MB-231 breast; RXF 393 renal; SF-268 CNS; SF-295 CNS; SF-539 CNS; UACC-257 melanoma; M14 melanoma.
Experiment in all cases: NCI-60 one-dose screen, 48 h (100 = growth as untreated, 0 = no growth, -100 = all killed)
Common to all, as to settings: 10 µM unless noted

On to `CCN1C(=S)N(CC)C2C1NC(=S)N2/N=C/C=C/c1ccccc1` (stereo not given), for which the growth was 58.5% (inactive) in the experiment with NCI-H23 lung; 64.5% (inactive) in the experiment on NCI-H226 lung; 51.1% (inactive) in the experiment with NCI-H322M lung; 44.4% (inactive) with HOP-62 NSCLC; 12.4% (inactive) with NCI-H460 lung; 62.2% (inactive) in the experiment with HOP-92 NSCLC. Besides, the growth is -7.6% (active) with NCI-H522 lung; 37.6% (inactive) in the experiment on A549/ATCC NSCLC; 40.9% (inactive) with 786-0 renal; 33.4% (inactive) in the experiment with COLO 205 colon; 30.6% (inactive) with DU-145 prostate; 15.5% (inactive) with K-562 leukemia. Further, the growth was 28% (inactive) with MALME-3M melanoma; 52.7% (inactive) in the experiment with MDA-MB-231 breast; 2.31% (active) in the experiment with RXF 393 renal; 55.6% (inactive) with SF-268 CNS; 19.6% (inactive) in the experiment with SF-295 CNS; 11.4% (inactive) with SF-539 CNS. Also, the results for the growth in the experiment with UACC-257 melanoma and in the experiment with M14 melanoma were 41.7% (inactive) and 24.8% (inactive), respectively.
In the case of `COc1ccc2c(c1)c(-c1nc(-c3c[nH]c4c(Cl)nccc34)cs1)cn2C`, the growth is 73.9% (inactive) in the experiment with NCI-H23 lung; 37.2% (inactive) in the experiment on NCI-H226 lung; 91.3% (inactive) in the experiment with NCI-H322M lung; 92.6% (inactive) in the experiment with HOP-62 NSCLC; 31.1% (inactive) in the experiment with NCI-H460 lung; 76.1% (inactive) in the experiment on HOP-92 NSCLC. Also, the growth with NCI-H522 lung was 86.6% (inactive); in the experiment with A549/ATCC NSCLC it was 84.7% (inactive); in the experiment on 786-0 renal, 124% (inactive); in the experiment on COLO 205 colon, 93.9% (inactive); in the experiment with DU-145 prostate, 90% (inactive); in the experiment with K-562 leukemia it was 90.8% (inactive). Besides, the growth was 117% (inactive) in the experiment with MALME-3M melanoma; 52.2% (inactive) in the experiment on MDA-MB-231 breast; 83.2% (inactive) in the experiment with RXF 393 renal; 111% (inactive) in the experiment on SF-268 CNS; 97.2% (inactive) with SF-295 CNS; 89.7% (inactive) in the experiment with SF-539 CNS. The results for the growth in the experiment with UACC-257 melanoma and in the experiment on M14 melanoma were 100% (inactive) and 90.8% (inactive), respectively.
As to `COc1ccc(/C=C/C(=O)c2cc3c(N)c(C(=O)Nc4ccccc4)sc3nc2C)cc1`, the growth with NCI-H23 lung was 28.8% (inactive); in the experiment with NCI-H226 lung, 42.7% (inactive); with NCI-H322M lung, 35.9% (inactive); in the experiment with HOP-62 NSCLC, 32.9% (inactive); in the experiment with NCI-H460 lung, -1.05% (active); in the experiment with HOP-92 NSCLC, 40.6% (inactive). Also, the growth in the experiment on NCI-H522 lung was -17.9% (active); in the experiment on A549/ATCC NSCLC it was 16.8% (inactive); in the experiment on 786-0 renal it was 20.2% (inactive); in the experiment with COLO 205 colon, -17.4% (active); in the experiment with DU-145 prostate, 10.9% (inactive); in the experiment with K-562 leukemia, 14.7% (inactive). In addition, the growth is 58.1% (inactive) with MALME-3M melanoma; 13.3% (inactive) in the experiment on MDA-MB-231 breast; -19.2% (active) in the experiment with RXF 393 renal; 22.6% (inactive) with SF-268 CNS; 11.6% (inactive) with SF-295 CNS; -27.3% (active) in the experiment on SF-539 CNS. The growth is 69.5% (inactive) in the experiment on UACC-257 melanoma and 6.3% (active) with M14 melanoma.
As for `CC1=CC(C)(C)NC(=S)N1c1ccc(Cl)cc1`, the growth in the experiment with NCI-H23 lung is 101% (inactive) and 99% (inactive); in the experiment on NCI-H226 lung, 99% (inactive) and 103% (inactive); in the experiment with NCI-H322M lung, 98.2% (inactive); in the experiment on HOP-62 NSCLC, 108% (inactive) and 102% (inactive); in the experiment on NCI-H460 lung, 101% (inactive) and 112% (inactive); with HOP-92 NSCLC it was 114% (inactive). The growth with NCI-H522 lung was 93.7% (inactive) and 92.4% (inactive); in the experiment with A549/ATCC NSCLC, 98% (inactive) and 104% (inactive); with 786-0 renal, 99.8% (inactive) and 97.7% (inactive); in the experiment with COLO 205 colon, 109% (inactive) and 100% (inactive); in the experiment on DU-145 prostate it was 105% (inactive) and 110% (inactive); with K-562 leukemia it was 97.7% (inactive) and 92.6% (inactive). Further, the growth in the experiment with MALME-3M melanoma is 99.7% (inactive); in the experiment with MDA-MB-231 breast, 101% (inactive) and 99.3% (inactive); in the experiment on RXF 393 renal, 104% (inactive) and 121% (inactive); with SF-268 CNS, 101% (inactive) and 100% (inactive); in the experiment on SF-295 CNS, 101% (inactive) and 111% (inactive); in the experiment with SF-539 CNS it was 98.7% (inactive) and 106% (inactive). Besides, the growth is 98.6% (inactive) and 105% (inactive) in the experiment with UACC-257 melanoma; 102% (inactive) and 95% (inactive) with M14 melanoma.
For `CC(=NCc1ccccc1)c1ccc(O)cc1O`, the growth with NCI-H23 lung is 97.5% (inactive); in the experiment on NCI-H226 lung, 101% (inactive); with NCI-H322M lung, 103% (inactive); in the experiment on HOP-62 NSCLC, 101% (inactive); in the experiment on NCI-H460 lung it was 107% (inactive); with HOP-92 NSCLC, 76.2% (inactive). Further, the growth with NCI-H522 lung was 111% (inactive); in the experiment with A549/ATCC NSCLC, 100% (inactive); with 786-0 renal, 105% (inactive); with COLO 205 colon it was 105% (inactive); in the experiment with DU-145 prostate, 112% (inactive); in the experiment with K-562 leukemia it was 96.6% (inactive). Besides, the growth with MALME-3M melanoma is 93.8% (inactive); in the experiment with MDA-MB-231 breast, 96.9% (inactive); in the experiment with RXF 393 renal, 122% (inactive); in the experiment with SF-268 CNS, 101% (inactive); in the experiment with SF-295 CNS, 123% (inactive); with SF-539 CNS, 97.8% (inactive). Also, the growth in the experiment on UACC-257 melanoma was 88.1% (inactive); in the experiment with M14 melanoma it was 104% (inactive).
As to `N#Cc1c(-c2cccc(F)c2)cc(-c2cccnc2)[nH]c1=O`, the growth in the experiment with NCI-H23 lung is 105% (inactive); in the experiment with NCI-H226 lung it was 101% (inactive); in the experiment with NCI-H322M lung, 101% (inactive); with HOP-62 NSCLC, 95.7% (inactive); in the experiment on NCI-H460 lung it was 109% (inactive); in the experiment with HOP-92 NSCLC, 110% (inactive). In addition, the growth with NCI-H522 lung is 90.1% (inactive); in the experiment with A549/ATCC NSCLC, 101% (inactive); in the experiment on 786-0 renal, 97.6% (inactive); in the experiment on COLO 205 colon, 108% (inactive); in the experiment on DU-145 prostate it was 107% (inactive); with K-562 leukemia, 95.3% (inactive). In addition, the growth with MALME-3M melanoma was 103% (inactive); with MDA-MB-231 breast it was 104% (inactive); in the experiment with RXF 393 renal, 112% (inactive); in the experiment with SF-268 CNS, 103% (inactive); in the experiment on SF-295 CNS, 102% (inactive); with SF-539 CNS, 99.3% (inactive). Besides, the growth with UACC-257 melanoma is 112% (inactive); in the experiment with M14 melanoma it was 102% (inactive).
In the case of `Cc1ccc(-c2nc([P+](c3ccccc3)(c3ccccc3)c3ccccc3)c(Nc3ccccc3)o2)cc1`, the growth in the experiment on NCI-H23 lung is -6.49% (active); in the experiment with NCI-H226 lung, 20.2% (inactive); in the experiment with NCI-H322M lung it was 4.01% (active); in the experiment on HOP-62 NSCLC it was -16.4% (active); with NCI-H460 lung, -45.3% (active); with HOP-92 NSCLC it was -14.4% (active). The growth is -33.5% (active) with NCI-H522 lung; 4.95% (active) with A549/ATCC NSCLC; -24.5% (active) in the experiment on 786-0 renal; -62.8% (active) in the experiment with COLO 205 colon; 13.2% (inactive) in the experiment on DU-145 prostate; 0.731% (active) with K-562 leukemia. Further, the growth in the experiment on MALME-3M melanoma is -44.1% (active); with MDA-MB-231 breast, -36.5% (active); with RXF 393 renal it was -31.7% (active); with SF-268 CNS, 10.6% (inactive); in the experiment with SF-295 CNS it was -21% (active); in the experiment with SF-539 CNS, -76.6% (active). In addition, the growth was -13.5% (active) in the experiment with UACC-257 melanoma and -40.4% (active) in the experiment with M14 melanoma.
